Source: PubChem
This is a sample that favours compounds with a hit; in the whole collection about 31% have one here.
PLAP act: PLAP enzyme activators, biochemical, luminescence, HTS; hit rate 1.2% among 96,000; purified PLAP enzyme, luminescent substrate read-out; hits give high values; Alkaline phosphatase, placental type (Homo sapiens), P05187; activation fold at 20 µM; in the data active means activation fold above about 2
Target sequence (P05187 whole entry, looked up): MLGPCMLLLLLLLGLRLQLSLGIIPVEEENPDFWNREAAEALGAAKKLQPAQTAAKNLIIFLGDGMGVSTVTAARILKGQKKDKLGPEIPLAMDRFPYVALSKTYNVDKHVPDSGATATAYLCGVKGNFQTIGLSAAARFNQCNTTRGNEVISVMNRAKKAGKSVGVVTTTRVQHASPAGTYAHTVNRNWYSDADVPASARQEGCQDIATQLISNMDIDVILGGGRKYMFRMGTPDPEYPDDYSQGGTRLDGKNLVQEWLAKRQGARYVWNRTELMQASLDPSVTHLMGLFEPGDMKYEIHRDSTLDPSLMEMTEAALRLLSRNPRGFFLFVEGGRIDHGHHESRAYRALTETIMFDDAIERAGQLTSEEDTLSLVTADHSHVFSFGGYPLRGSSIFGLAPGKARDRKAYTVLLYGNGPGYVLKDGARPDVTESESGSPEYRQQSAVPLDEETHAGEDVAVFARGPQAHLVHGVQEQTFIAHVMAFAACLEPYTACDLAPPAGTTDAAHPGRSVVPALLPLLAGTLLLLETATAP
CYP2C19 activ: human CYP2C19 activators, primary screen, biochemical, luminescence; recombinant CYP2C19, luciferin-H EGE luminescence; hits give high values; 0 = fully inhibited enzyme, 1 = untreated enzyme; activation factor at 5 µM; 96,000 tested, under 10 active;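 active means activation factor of at least 2 at 5 µM in the primary screen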;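 further: 0 = wells with 2.5 mM tranylcypromine and 1 = vehicle-only wells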
CYP2C9 inhib: blockers of cytochrome P450 2C9 activity – biochemical, luminescence, ADME assay, primary screen | P11712 | CYP2C9 Supersomes, luciferin-H conversion | inhibition, % at 5 µM | hit rate 20% among 96,000;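 active means blocking of liver enzyme CYP2C9 beyond about 50% at 5 µM, limit read from the data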
CYP2C9 activ: human CYP2C9 activators, primary screen, biochemical, luminescence. recombinant CYP2C9, luciferin-H conversion; hits give high values; factor 1 = untreated enzyme, 0 = blocked. activation factor at 5 µM. hit rate 1.4% among 96,000;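 active means activation factor of 2 or more for CYP2C9 at a 5 µM dose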;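 further: 0 = sulfaphenazole-blocked wells and 1 = vehicle-only wells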
CYP2C19 inhib: blockers of cytochrome P450 2C19 activity – biochemical, luminescence, ADME assay, primary screen; CYP2C19 Supersomes, luciferin-H EGE luminescence, 30 min; hit rate 21% among 96,000; inhibition, % at 5 µM;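 active means CYP2C19 inhibition above a set limit at 5 µM in the primary screen, cut at about 50% in these data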;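 further: plate controls were negative control wells for no effect and 2.5 mM tranylcypromine positive control for full effect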
The depositor's hits bear a star.

SMILES | PLAP act | CYP2C19 activ | CYP2C9 inhib | CYP2C9 activ | CYP2C19 inhib
CCC(CC)C(=O)NCCc1cc2ccc(C)c(C)c2[nH]c1=O | 1 | 1.1 | 13.2 | 0.9 | -5.0
Cc1c(C(=O)N2CCOCC2)oc2c1C(=O)CC(C)(C)C2 | 0.8 | 1 | 6.9 | 0.9 | -2.4
Cc1ccc(Cl)cc1N1CCN(Cc2cc3c(cc2O)CCC3)CC1 | 0.8 | 0.7 | 7.2 | 0.9 | 28.1
O=S(=O)(c1ccc(Cl)cc1Br)N1CCCCC1 | 0.9 | 0.1 | -84.7 | 1.8 | 87.1*
Cc1cccc(N2CCN(c3nnnn3-c3ccccc3)CC2C)c1 (stereo unspecified) | 1.3 | 0 | 88.4* | 0.1 | 100.0*
O=c1oc2ccccc2cc1-c1csc(Cc2nc(-c3ccc(Br)cc3)cs2)n1 | 1 | 0.4 | 70.0* | 0.3 | 61.2*
O=C(Nc1ccc(S(=O)(=O)N2CCN(c3ccccc3)CC2)cc1)c1cccs1 | 1.2 | 1 | 2.5 | 1 | 0.7
O=C(O)CSc1nnc(-c2ccncc2)n1C1CCCCC1 | 1.1 | 1 | -18.0 | 1.2 | -2.6
CC12COC3(C(=O)Nc4nccs4)CC1CCC32C (stereo unspecified) | 1 | 0.4 | 4.9 | 1 | 59.6*
CCN(CC)S(=O)(=O)c1cc(C(=O)Nc2ccncc2)ccc1Cl | 1 | 0 | 100.4* | 0 | 100.4*
C=C(C)Cn1c(C2CC(=O)N(Cc3ccccc3)C2)nc2ccccc21 (stereo unspecified) | 1.2 | 0.4 | 70.8* | 0.3 | 55.4*
CCn1c2ccccc2c2cc(NC(=O)c3ccco3)ccc21 | 0.9 | 0.5 | -40.2 | 1.4 | 45.3
O=C(c1nnc(-c2ccncc2)o1)c1ccccc1Cl | 0.9 | 0.2 | 38.4 | 0.6 | 83.6*
Cc1cccc2cc(CN(CC3CCCO3)C(=O)c3ccncc3)c(=O)[nH]c12 (stereo unspecified) | 1.2 | 0.1 | 82.9* | 0.2 | 88.7*
COc1ccc(-c2nc(NC(=O)c3cc(C(C)(C)C)nn3C)sc2C)cc1 | 1.7 | 0.9 | -67.5 | 1.7 | 6.1
COc1cc(/C=C2\C(=O)ON=C2c2ccccc2)cc(OC)c1OC | 1 | 0.9 | -19.4 | 1.2 | 11.6
COc1ccccc1NC(=O)CNC(=O)c1ccccc1 | 1 | 0.3 | 23.4 | 0.8 | 65.7*
N#Cc1c(-c2ccc(F)cc2)nc2n(c1=O)CCS2 | 0.7 | 0.8 | -3.1 | 1 | 19.0
Cc1ccccc1C(=O)N1CCC(C(=O)Nc2ccc3c(c2)OCCO3)CC1 | 1.1 | 1 | -21.2 | 1.2 | 4.3
CC(=O)NC(Cc1c[nH]c2ccccc12)C(=O)Nc1ccc2c(c1)OCO2 (stereo unspecified) | 1 | 0.9 | -7.4 | 1.1 | 5.4
COc1ccccc1NC=C1C(=O)OC(C)(C)OC1=O | 0.9 | 0.6 | -8.1 | 1.1 | 37.2
Cc1c(C(=O)NCC2COc3ccccc3O2)oc2ccc(S(=O)(=O)N3CCOCC3)cc12 (stereo unspecified) | 1.5 | 0.8 | 55.8* | 0.4 | 18.4
CCOC(=O)c1cnn(-c2ccccc2)c1-c1ccccc1 | 1.1 | 0.5 | 43.7 | 0.6 | 47.5
Cc1nn(CC(O)c2ccccc2)c(C)c1Br (stereo unspecified) | 0.8 | 0.6 | -2.4 | 1 | 42.2
O=C(NCc1ccc2c(c1)OCO2)c1ccc2c(c1)C(=O)N(Cc1cccnc1)C2=O | 0.9 | 0.9 | 50.6* | 0.5 | 7.2
SMILES | PLAP act | CYP2C19 activ | CYP2C9 inhib | CYP2C9 activ | CYP2C19 inhib
COCC(=O)NCCNc1nc2ccc(C)cc2cc1C | 1.1 | 0.8 | 11.4 | 0.9 | 24.4
Cc1ccc(S(=O)(=O)N2CCSC2)cc1C | 0.8 | 0.9 | -130.6 | 2.3* | 7.2
Cn1c(=O)cc(OCC(=O)NC2CCCCC2)c2ccccc21 | 1.3 | 0.4 | 1.6 | 1 | 62.3*
O=C(NCC1CCCO1)c1cccc(N2C(=O)C3C4C=CC(C4)C3C2=O)c1 (stereo unspecified) | 1.2 | 1 | 12.9 | 0.9 | -0.6
O/N=C1/CCc2nonc2/C1=N/O | 1.2 | 1.1 | -5.1 | 1.1 | -11.3
Cc1cc2cc(CNS(=O)(=O)c3ccccc3)ccc2n1C | 1.2 | 0 | 74.3* | 0.3 | 100.1*
Cc1ccc(CNC(=O)CCNS(=O)(=O)c2ccc(C)cc2)cc1 | 0.8 | 0.9 | -71.4 | 1.7 | 9.0
Cc1nn(CC(O)CN2c3ccccc3Sc3ccccc32)c(C)c1Br (stereo unspecified) | 1.5 | 0.1 | 93.0* | 0.1 | 88.6*
c1ccc(CCc2nc(-c3cccnc3)no2)cc1 | 0.7 | 0.1 | 10.2 | 0.9 | 85.7*
O=C(Cn1c(=O)sc2ccccc21)Nc1ccccc1 | 0.8 | 0.6 | 60.1* | 0.4 | 43.4
CCCCCOC(=O)c1ccc(OC(=O)c2cncc(Br)c2)cc1 | 0.9 | 0.9 | 31.5 | 0.7 | 5.8
COC(=O)CSc1nc(-c2ccccc2)cc(-c2ccco2)c1C#N | 1.5 | 0.5 | 89.3* | 0.1 | 49.3
Cc1c(NC(=O)CSc2ccc(Cl)cc2)cccc1-c1nc2ncccc2o1 | 1 | 0.7 | 91.9* | 0.1 | 27.5
CCOc1ccc2nc(SCc3ccc(C(=O)OC)o3)[nH]c2c1 | 2.2* | 0.2 | 79.9* | 0.2 | 82.6*
Cn1c(=O)c2c(nc(N3CCN(Cc4ccccc4)CC3)n2CCSc2ncccn2)n(C)c1=O | 1.3 | 0.8 | 12.2 | 0.9 | 15.8
COc1ccc(-n2nnnc2SCC#CCO)cc1 | 0.9 | 0.1 | 44.8 | 0.6 | 89.6*
COc1ccc(OC)c(C2CC(=O)NC(SC)=C2C#N)c1 (stereo unspecified) | 1 | 0.5 | 63.8* | 0.4 | 48.4
O=C(Cn1nc(-c2ccc(Cl)cc2)c2ccccc2c1=O)Nc1cccnc1 | 1.4 | 1 | 59.2* | 0.4 | 1.9
O=C(CCC(=O)OCC(=O)c1cccc([N+](=O)[O-])c1)Nc1cccc(Cl)c1Cl | 0.9 | 1 | 0.1 | 1 | -0.8
O=C(OCCN1CCCC1=O)c1cncc(Br)c1 | 0.9 | 1 | -7.2 | 1.1 | -0.5
Cc1ccc(Cn2ccc(=O)c(OCc3c(Cl)cccc3Cl)c2C)cc1 | 0.8 | 0.3 | 45.0 | 0.6 | 65.0*
O=C(NC(=S)Nc1ccc(N2CCCCC2)cc1)c1cccs1 | 1 | 1 | -3.4 | 1 | -3.9
CCc1cccc(CC)c1N(COC)C(=O)Cn1c(CO)nc2ccccc21 | 1.7 | 0.6 | 51.0* | 0.5 | 35.8
CC(=O)c1cc2c(cc1NC(=O)CSc1nnc(C)s1)OCO2 | 0.9 | 0.9 | -9.3 | 1.1 | 8.7
O=C(Nc1ccncc1)Nc1ccc(F)cc1F | 1.1 | 0 | 82.8* | 0.2 | 97.0*
